From PubChem BioAssay AID624255 (Broad Institute, 2012)
The whole screen tested about 77,000 compounds, of which about 4,600 (6%) were called active. Roughly 1% stayed inconclusive and do not appear here.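 The calls were made as follows: active = mean inhibition above about 93%, with at least 55% of replicates each passing it (limit read from the data, passing the limit was not always enough); inconclusive = only one of those two conditions holds; inactive = neither condition holds.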 Many of the other results were omitted from the sample, so actives are more common in it than they were.

experiment: T. cruzi intracellular proliferation inhibitors, primary screen, cell-based, beta-gal Tulahuen parasites, NIH3T3 host, luminescence (AID 624255); conditions: T. cruzi beta-gal in NIH3T3, GalScreen luminescence, 90 h; at 8.34 µM; hits give high values

inhibition, inactive:
Cc1noc(C)c1NC(=O)N(C)C[C@@H]1OCCCC[C@H](C)Oc2ccc(NC(=O)NC3CCCCC3)cc2C(=O)N([C@H](C)CO)C[C@@H]1C 22.8%
C[C@@H]1CN([C@@H](C)CO)C(=O)c2cccc(NC(=O)c3nc4ccccc4s3)c2O[C@H]1CN(C)S(=O)(=O)c1cccs1 82.6%
CC(C)NC(=O)N(C)C[C@@H]1OCCCC[C@@H](C)Oc2ccc(NC(=O)c3ccccc3)cc2C(=O)N([C@@H](C)CO)C[C@H]1C 30.5%
CCC(=O)N1[C@@H]2c3ccc(-c4cccnc4)c(=O)n3C[C@H]1[C@H](CO)[C@H]2C(=O)N1CCc2ccccc2C1 29.4%
COc1ccc(C#Cc2ccc([C@H]3[C@@H](CO)N4CCCCN(C(=O)Nc5ccccc5)C[C@H]34)cc2)cc1 80.4%
CCS(=O)(=O)Nc1ccc2c(c1)C(=O)N(C)C[C@@H](OC)[C@@H](C)CN(C(=O)COC)[C@H](C)CO2 -5.98%
O=C(C[C@@H]1C[C@H]2c3cc(NS(=O)(=O)c4ccc(F)cc4)ccc3O[C@H]2[C@H](CO)O1)NC1CCCC1 -34%
C[C@H](O)C#Cc1ccc([C@H]2[C@H](CO)N3CCCCN(C(=O)c4ccc(F)cc4)C[C@@H]23)cc1 66.2%
O=C(c1cccnc1)N1CC[C@H]2[C@H](CO)Nc3ccc(-c4ccc(F)cc4)cc3[C@H]21 74.7%
C[C@@H]1CN([C@@H](C)CO)S(=O)(=O)c2ccc(C#CC3CCCC3)cc2O[C@H]1CN(C)S(C)(=O)=O -41.8%
COc1ccc(NC(=O)Nc2ccc3c(c2)C(=O)N([C@@H](C)CO)C[C@H](C)[C@@H](CN(C)Cc2ccc4c(c2)OCO4)O3)cc1 31.2%
COCC#Cc1ccc2c(c1)O[C@@H](CN(C)S(C)(=O)=O)[C@H](C)CN([C@H](C)CO)S2(=O)=O 2.15%
COC(=O)C[C@@H]1CC[C@H]2[C@@H](COC[C@H](O)CN2C(=O)Nc2ccccc2OC)O1 -19.2%
O=S(=O)(c1ccc(F)cc1)N1CCCCN2[C@H](CO)[C@@H](c3ccc(C#CC4CCCC4)cc3)[C@H]2C1 88.5%
C/C=C/c1cnc2c(c1)C(=O)N([C@@H](C)CO)C[C@@H](C)[C@@H](CN(C)C(=O)C1CCOCC1)O2 -31.5%
COc1ccc(-c2ccc([C@@H]3[C@@H](CO)N4CCCCN(C(=O)NC(C)C)C[C@H]34)cc2)cc1 73.2%
O=C(C[C@H]1CC[C@H]2[C@@H](COC[C@H](O)CN2S(=O)(=O)c2cccc(Cl)c2)O1)Nc1ccccc1 11.3%
CCS(=O)(=O)Nc1ccc2c(c1)C(=O)N(C)[C@@H]1CC[C@H](CC(=O)N[C@H]3CCN(Cc4ccccc4)C3)O[C@@H]1CO2 46.2%
C[C@@H]1CN([C@H](C)CO)C(=O)c2cc(NC(=O)c3ccccc3)ccc2O[C@@H](C)CCCCO[C@H]1CN(C)S(=O)(=O)c1ccccc1 -19.9%
COc1ccc(-c2ccc3c(c2)[C@@H]2[C@@H](CCN2C(=O)c2cccc(F)c2)[C@H](CO)N3)cc1 29.7%
O=C(Nc1ccc(C(F)(F)F)cc1)N[C@@H]1CC[C@@H](CCNC(=O)c2ccccc2F)O[C@H]1CO 57.5%
CCCC#Cc1ccc([C@H]2[C@H](CO)N3CCCCN(S(=O)(=O)CC)C[C@@H]23)cc1 47.8%
COc1ccc(S(=O)(=O)Nc2ccc3c(c2)C(=O)N(C)C[C@@H](OC)[C@H](C)CN(C(=O)NC(C)C)[C@H](C)CO3)cc1 -70.7%
C[C@@H]1CN([C@H](C)CO)C(=O)c2cc(-c3ccccc3)cnc2O[C@H]1CN(C)C(=O)Nc1ccccc1 -81.2%
CCC(=O)Nc1ccc2c(c1)C(=O)N(C)[C@@H]1CC[C@@H](CC(=O)NCCc3ccccc3)O[C@H]1CO2 49.1%
Cc1cccc(S(=O)(=O)N2CC[C@@H]3[C@H]2c2cc(C#Cc4ccc(F)cc4)ccc2N[C@@H]3CO)c1 12.4%
CN1C(=O)c2cc(NC(=O)c3ccccc3)ccc2OC[C@@H]2O[C@@H](CC(=O)NC3CCCC3)CC[C@H]21 18.9%
C[C@@H]1CN([C@H](C)CO)C(=O)Cc2cc(NC(=O)CCN3CCOCC3)ccc2O[C@H]1CN(C)CC1CC1 37.8%
C/C=C/c1ccc2c(c1)O[C@@H](CN(C)C(=O)c1ccccn1)[C@H](C)CN([C@@H](C)CO)S2(=O)=O 11.4%
CO[C@@H]1CN(C)C(=O)c2cc(NS(=O)(=O)c3cn(C)cn3)ccc2OC[C@@H](C)NC[C@H]1C -12.5%
C[C@@H]1CN([C@@H](C)CO)C(=O)Cc2cc(NC(=O)Cc3ccccc3)ccc2O[C@@H]1CN(C)Cc1ccc(Oc2ccccc2)cc1 12.2%
COc1cccc(C(=O)Nc2ccc3c(c2)C(=O)N(C)[C@@H]2CC[C@H](CC(=O)NCC4CC4)O[C@@H]2CO3)c1 22.9%
Cc1ccc(S(=O)(=O)N(C)C[C@H]2OCCCC[C@H](C)Oc3ccc(NS(=O)(=O)c4c(C)noc4C)cc3C(=O)N([C@H](C)CO)C[C@@H]2C)cc1 -43.8%
CCCN1[C@H](C(=O)NCC)[C@@H](CO)[C@@H]2Cn3c(ccc(C4=CCCC4)c3=O)[C@@H]21 32%
CN(C)C(=O)c1ccc(-c2ccc([C@@H]3[C@@H](CO)N4CCCCN(CC5CC5)C[C@H]34)cc2)cc1 11.3%
CC(C)CC#Cc1cnc2c(c1)C(=O)N([C@H](C)CO)C[C@H](C)[C@H](CN(C)CC1CCOCC1)O2 60.8%
CCCNC(=O)N(C)C[C@H]1Oc2ncc(C#CC(C)C)cc2C(=O)N([C@@H](C)CO)C[C@@H]1C 53.3%
C[C@@H]1CN([C@@H](C)CO)C(=O)c2cc(NC(=O)CCCN(C)C)ccc2O[C@@H](C)CCCCO[C@@H]1CN(C)S(=O)(=O)c1ccc(Cl)cc1 25.4%
COCC#Cc1cnc2c(c1)C(=O)N([C@H](C)CO)C[C@@H](C)[C@@H](CN(C)C(=O)Nc1cccc(F)c1)O2 8.75%
C[C@H]1CN([C@@H](C)CO)S(=O)(=O)c2ccc(C#CCN(C)C)cc2O[C@H]1CN(C)C(=O)CN(C)C -25.5%
Cc1ccc(S(=O)(=O)N(C)C[C@@H]2OCc3ccccc3-c3c(n(C)c4ccccc34)C(=O)N([C@@H](C)CO)C[C@@H]2C)cc1 60.7%
CO[C@@H]1CN(C)C(=O)c2cc(NC(=O)C3CCCCC3)ccc2OC[C@@H](C)N(C(=O)Nc2ccc(C(F)(F)F)cc2)C[C@H]1C 15.6%
CO[C@H](C(=O)N(C)C[C@@H]1OCc2ccccc2-c2c(n(C)c3ccccc23)C(=O)N([C@@H](C)CO)C[C@H]1C)c1ccccc1 -13.2%
O=C(O)C[C@H]1C[C@@H]2c3cc(NC(=O)Nc4ccc(C(F)(F)F)cc4)ccc3O[C@@H]2[C@@H](CO)O1 -33%
CC(C)c1cn(CC[C@@H]2CC[C@@H](NC(=O)C3CC3)[C@H](CO)O2)nn1 10.2%
CS(=O)(=O)N1[C@H](C(=O)NCc2ccncc2)[C@@H](CO)[C@@H]2Cn3c(ccc(C4=CCCCC4)c3=O)[C@@H]21 58.6%
COc1ccc(NC(=O)N(C)C[C@@H]2Oc3c(NC(=O)NC4CCCCC4)cccc3C(=O)N([C@H](C)CO)C[C@H]2C)cc1 2.44%
CO[C@@H](CN(C)S(=O)(=O)c1cccc(Cl)c1)[C@H](C)CN([C@H](C)CO)S(=O)(=O)c1cccc(Cl)c1 71.5%
Cc1cccc(S(=O)(=O)N2CC[C@@H]3[C@H]2c2cc(C#Cc4ccccc4F)ccc2N[C@@H]3CO)c1 62.9%
COCC(=O)Nc1ccc2c(c1)C(=O)N(C)C[C@H](OC)[C@@H](C)CN(C(=O)Cc1cccnc1)[C@@H](C)CO2 -9.25%
C[C@H](CO)N1C[C@H](C)[C@@H](CN(C)C(=O)Nc2ccc3c(c2)OCO3)OCCCC[C@H](C)Oc2ccc(NC(=O)Nc3ccc(F)cc3)cc2C1=O -31.4%
CN1c2ccc(-c3ccccc3)cc2[C@@H]2[C@@H](CCN2C(=O)c2ccccc2F)[C@@H]1CO 83.7%
CC(C)CC#Cc1cnc2c(c1)C(=O)N([C@H](C)CO)C[C@H](C)[C@H](CN(C)C(=O)Nc1ccccc1F)O2 53.1%
CCNC(=O)[C@@H]1[C@@H](CO)[C@@H]2Cn3c(ccc(-c4ccncc4)c3=O)[C@@H]2N1Cc1cc(F)ccc1F 80.1%

inhibition, active:
Cc1ccccc1-c1ccc([C@@H]2[C@H](CO)N3CCCCN(S(=O)(=O)c4ccc(F)cc4)C[C@@H]23)cc1 112%
CC(C)CC#Cc1ccc2c(c1)O[C@H](CN(C)C(=O)C1CC1)[C@@H](C)CN([C@@H](C)CO)S2(=O)=O 115%
O=C(c1cccc(F)c1)N1CC[C@@H]2[C@@H](CO)Nc3ccc(C#Cc4cccc(F)c4)cc3[C@@H]21 110%
Cc1ccc(-c2ccc3c(c2)O[C@H](CN(C)C)[C@@H](C)CN([C@H](C)CO)S3(=O)=O)cc1 107%
C/C=C/c1ccc([C@H]2[C@@H](CNC(C)C)N(c3nc(CC)cs3)[C@H]2CO)cc1 100%
COc1ccc(CN(C)C[C@H]2OCCCC[C@H](C)Oc3ccc(NC(=O)Nc4ccc5c(c4)OCO5)cc3C(=O)N([C@H](C)CO)C[C@@H]2C)cc1 98.7%
O=C(Nc1ccc(-c2ccccc2)cc1)[C@H]1[C@H](CO)[C@H]2Cn3c(cccc3=O)[C@H]2N1CC1CC1 170%
O=S(=O)(Cc1ccccc1)N1CCCCN2[C@@H](CO)[C@H](c3ccc(-c4cccnc4)cc3)[C@@H]2C1 106%
COc1ccc(S(=O)(=O)Nc2ccc3c(c2)C(=O)N([C@H](C)CO)C[C@@H](C)[C@@H](CN(C)CC2CCCCC2)OCCCC[C@@H](C)O3)cc1 110%
CC(C)CC#Cc1cnc2c(c1)C(=O)N([C@@H](C)CO)C[C@@H](C)[C@H](CN(C)C(=O)Cc1ccncc1)O2 107%
O=C(NCC1CCCCC1)[C@H]1[C@H](CO)[C@H]2Cn3c(cccc3=O)[C@H]2N1C(=O)CC1CC1 101%
C[C@@H]1CN([C@@H](C)CO)C(=O)c2cc(C#CC3CCCCC3)cnc2O[C@H]1CN(C)S(=O)(=O)c1ccccc1 104%
OC[C@@H]1[C@H](c2ccc(C#Cc3ccccc3)cc2)[C@@H]2CN(Cc3cncnc3)CCCCN12 112%
C[C@H]1CN([C@@H](C)CO)C(=O)c2cccc(NS(=O)(=O)c3cn(C)cn3)c2O[C@@H]1CN(C)CC1CCCCC1 96.2%
